The structures appear in SMILES notation. This is part of a sample that, as a whole, favours compounds with a hit. Of some 83,000 tested, about 20% had one in any assay.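 For each line, cells grew in 96-well plates with the test compound present at a single concentration for 48 hours.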 Unmarked numbers belong to inactive results. Active and inactive are the calls of the source. How the source made its calls: active means growth percent below 10; inactive means the rest.

For 8 compounds, growth results are on record in PubChem BioAssay (NCI).

Assay in all cases: NCI-60 one-dose screen, 48 h (100 = growth as untreated, 0 = no growth, -100 = all killed)
The test system of assay [1] is HCT-15 colon. As to conditions: 10 µM unless noted.
The subject of assay [2] is HT29 colon. As to conditions: 10 µM unless noted.
For assay [3], the system named is SNB-19 CNS. Conditions: 10 µM unless noted.
Assay [4] concerns U251 CNS. Conditions: 10 µM unless noted.
Assay [5] concerns PC-3 prostate. Conditions: 10 µM unless noted.
The subject of assay [6] is SK-MEL-5 melanoma. As to conditions: 10 µM unless noted.
Assay [7] deals with UACC-62 melanoma. As to conditions: 10 µM unless noted.
Assay [8] has as its system LOX IMVI melanoma. As to conditions: 10 µM unless noted.
The test system of assay [9] is SK-MEL-28 melanoma. As to conditions: 10 µM unless noted.
Assay [10] has as its system SK-MEL-2 melanoma. As to conditions: 10 µM unless noted.
Assay [11] deals with EKVX NSCLC. Conditions: 10 µM unless noted.
Assay [12] has as its system SN12C renal. Conditions: 10 µM unless noted.
Assay [13] deals with UO-31 renal. As to conditions: 10 µM unless noted.
For assay [14], the system named is TK-10 renal. Conditions: 10 µM unless noted.
In assay [15] the test system is ACHN renal. Conditions: 10 µM unless noted.
The subject of assay [16] is CAKI-1 renal. Conditions: 10 µM.
The subject of assay [17] is CCRF-CEM leukemia. As to conditions: 10 µM unless noted.
Assay [18] has as its system MOLT-4 leukemia. As to conditions: 10 µM unless noted.
The subject of assay [19] is A498 renal. As to conditions: 10 µM unless noted.

For the compound `CN(C)c1ncc(/C=C2\SC(=S)N(Cc3ccccc3Cl)C2=O)s1`, the growth in assay [1] is 84.6%; in assay [2], 88.8%; in assay [3] it was 78.6%; in assay [4], 42%; in [5] it was 91.1%; in [6] it was 101%. Moreover, the growth is 94.6% in assay [7]; 69.2% in assay [8]; 104% in [9]; 86% in assay [10]; 81.7% in assay [11]; 68.7% in [12]. The growth in [13] is 47.7%; in [14] it was 96.7%; in assay [15], 76.2%; in [16] it was 79.1%; in [17] it was 77.3%; in [18], 82%.
As to `CC(C)N=C(N/C(N)=N/c1nc2ccccc2s1)NC(C)C`, the growth was 62.5% in assay [1]; 31.7% in [2]; 48.2% in assay [3]; 57.6% in [4]; 64% in assay [5]; 62.5% in assay [6]. Also, the growth is 61.4% in assay [7]; 1.73% (active) in assay [8]; 74.6% in assay [9]; 107% in assay [10]; 67.6% in [11]; 45.6% in assay [12]. The growth is 46.4% in [13]; 80.6% in assay [14]; 55.4% in [15]; 45.2% in assay [16]; 72.8% in assay [19]; 52.9% in assay [17]. Also, in assay [18], the growth is 55.2%.
In the case of `O=C1NC(=O)/C(=C/c2ccc(OCc3cc4ccccc4nc3Cl)cc2)S1`, the growth was 88.3% in assay [1]; 117% in assay [2]; 100% in [3]; 101% in [4]; 92% in assay [5]; 84.4% in [6]. In addition, the growth is 83.7% in [7]; 56.4% in [8]; 104% in assay [9]; 112% in assay [10]; 99.3% in assay [11]; 95.9% in [12]. The growth in assay [13] was 80.6%; in assay [14] it was 110%; in assay [15] it was 92.8%; in assay [16], 97.1%; in assay [19], 100%; in [17], 88.9%. Also, the growth in assay [18] is 101%.
With `O=C1[C@@H]2Cc3c([nH]c4ccccc34)[C@H](c3c(Cl)cccc3Cl)N2C(=O)CN1C1CCN(Cc2c(F)cccc2F)CC1`, the growth in assay [1] is 52.2%; in [2], 63.9%; in assay [3], 81.7%; in [4] it was 73.5%; in [5], 69.9%; in [6], 53.4%. For the same compound, the growth is 76.8% in assay [7]; -47.1% (active) in [8]; 75% in assay [9]; 110% in [10]; 60.6% in assay [11]; 50.6% in assay [12]. Also, the growth in assay [13] was 74.9%; in [14], 106%; in assay [15], 81.6%; in [16], 78.6%; in assay [19], 103%; in assay [17] it was 65.5%. The growth in assay [18] was 58.8%.
Turning to `CCCC(=O)NC(c1cccnc1)c1cc(C(C)=O)c2cccnc2c1O` (stereo not drawn), the growth was 19.6% in assay [1]; 26.9% in [2]; 29.5% in [3]; 23.3% in [4]; 39.2% in [5]; 0.739% (active) in assay [6]. The growth in assay [7] was 1.58% (active); in assay [8], 27%; in assay [9], 34.1%; in assay [10] it was 62.8%; in assay [11], 22.3%; in [12] it was 43.9%. Further, the growth in assay [13] is 13.6%; in assay [14], 39.1%; in [15], 14.5%; in assay [16], 20.5%; in assay [19], 56.6%; in assay [17] it was 20.8%. Further, the growth in [18] is 25.1%.
As to `C#CCOc1ccc(C(Nc2ccc(Cl)cc2)c2nnnn2C2CCCCC2)cc1` (stereo not drawn), the growth is 80% in [1]; 92% in [2]; 89.5% in [3]; 86.9% in [4]; 75.2% in [5]; 92.3% in assay [6]. For the same compound, the growth in [7] is 72.4%; in assay [8], 81.4%; in [9], 102%; in [10], 91.4%; in [11] it was 53.9%; in assay [12], 85.9%. Also, the growth was 64.9% in assay [13]; 95% in [14]; 96.2% in [15]; 50.3% in assay [16]; 91% in assay [17]; 72.5% in assay [18].
For `O=C(/C=C/c1cn(-c2ccccc2)nc1-c1ccc(Cl)cc1)c1cc2ccccc2oc1=O`, the growth in [1] is 58.9%; in assay [2] it was 62.1%; in assay [3], 54.3%; in [4], 35.1%; in [5] it was 53.3%; in assay [6], 72%. Moreover, the growth was 52.7% in [7]; 37.3% in [8]; 93% in assay [9]; 88% in [10]; 79.8% in assay [11]; 31% in assay [12]. In addition, the growth in assay [13] is 39.8%; in assay [14], 113%; in assay [15] it was 59.9%; in [16], 29.2%; in assay [17], 50.7%; in [18], 55.3%.
For the compound `Cc1ccc(/C=C/CC(=O)Nc2ccc(C(=O)Nc3ccc(F)cc3N)cc2)cn1`, the growth is 79.5% in assay [1]; 36.1% in assay [2]; 73.7% in assay [3]; 61.1% in assay [4]; 53% in assay [5]; 69.3% in assay [6]. In addition, the growth in [7] is 51.3%; in [8], 49.3%; in assay [9] it was 55.6%; in assay [10], 60.7%; in assay [11] it was 63.4%; in assay [12], 73.5%. Besides, the growth in assay [13] is 58.9%; in assay [15], 80.8%; in assay [16], 57.2%; in [19], 38.9%; in assay [17], 23.3%; in assay [18], 45.1%.
